Data published in PubChem BioAssay AID1825 (The Scripps Research Institute Molecular Screening Center, 2009).
In all, about 290,000 compounds went through this assay and about 2,300 (0.79%) were called active. The sample as a whole holds a higher share of actives than the screen did. Values without a mark were called inactive. Rule as the data show it: active = inhibition above about 22%; inactive = the rest.

Assay: IEC-6 cell viability reduction – luminescence, cytotoxicity control for KLF5 inhibitor project, primary screen (AID 1825);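 also: 0% = plate median of test compound wells and 100% = cytotoxic reference compound wells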
Conditions: IEC-6 cytotoxicity, at 5 µM, stronger effect = higher value

**Q.** For `Cc1cc(C)nc(SCC(=O)c2ccc(Cl)cc2)n1`, which inhibition is on record?
**A.** -2.2%

**Q.** Which inhibition does the source give for `CCOC(=O)C1CCN(C(=O)/C=C/c2cc(OC)c(OC)c(OC)c2)CC1` here?
**A.** -2.6%

**Q.** With `CC1CC(C)CN(C(=O)CCNC(=O)Cn2cnc3ccccc3c2=O)C1` (stereo not drawn) as the compound, how does the inhibition read?
**A.** 0.9%

**Q.** Which inhibition does the source give for `COC(=O)NC1(C(F)(F)F)NC(=O)N(C2CCCCC2)C1=O` (stereo not drawn) here?
**A.** 1.9%

**Q.** Which inhibition does the source give for `CCCOC(=O)c1[nH]c2c(c1C)C(=O)CC(c1cccs1)C2` (stereo not drawn) here?
**A.** 81.1% (active)

**Q.** With `C[N+](C)(C)CCNC(=O)c1cc[n+](Cc2ccccc2)c(/C=N/O)c1` as the compound, how does the inhibition read?
**A.** -6.3%

**Q.** With `CCOC(=O)C1=C(N)N2C(=O)C(C)SC2=C(C(=O)OCC)C1c1cc(OC)c(OC)c(OC)c1` (stereo not drawn) as the compound, how does the inhibition read?
**A.** 25.5% (active)

**Q.** For `CNC(=O)C1CCN(S(=O)(=O)c2c(C)noc2/C=C/c2cccc(C)c2)CC1`, which inhibition is on record?
**A.** -7.8%

**Q.** For `COCCOC(=O)c1[nH]c2c(c1C)C(=O)CC(c1ccc(OC)cc1)C2` (stereo not drawn), which inhibition is on record?
**A.** 2.6%

**Q.** Which inhibition does the source give for `Cn1c(=O)oc2cc(S(=O)(=O)NCCC(=O)NCc3ccccc3Cl)ccc21` here?
**A.** 0.7%

**Q.** Which inhibition does the source give for `COC(=O)c1sccc1NS(=O)(=O)c1ccc(F)cc1F` here?
**A.** 1%

**Q.** For `CC(=O)NCCNC(=O)c1cc(-c2cccc3ccccc23)nc2ccccc12`, which inhibition is on record?
**A.** 4.3%

**Q.** For `COc1cc2c(cc1O)[C@H](Cc1ccc(Oc3cc(C[C@@H]4NCCc5cc(OC)c(O)cc54)ccc3O)cc1)NCC2`, which inhibition is on record?
**A.** 1.5%

**Q.** With `COc1ccc(CNS(=O)(=O)c2cc(-c3cc(C)no3)ccc2C(C)C)cc1` as the compound, how does the inhibition read?
**A.** 77.6% (active)

**Q.** For `CC(C)c1cc(C(=O)N/N=C/c2ccoc2)c(O)c(C(C)C)c1`, which inhibition is on record?
**A.** -1.3%

**Q.** Which inhibition does the source give for `Cc1nc2nc(C)c(NS(=O)(=O)c3ccc(C(C)(C)C)cc3)c(=O)n2[nH]1` here?
**A.** 1.1%

**Q.** For `CCSc1nnc(NC(=O)c2ccc(C)cc2)s1`, which inhibition is on record?
**A.** 2.1%

**Q.** For `CC(C)(C)c1cc[n+](-c2[nH]c(=O)sc2/C=N/N=C(\[O-])c2ccccc2)cc1`, which inhibition is on record?
**A.** 4.2%

**Q.** For `COc1ccccc1/C=C/C(=O)NC1CC2CCC1C2` (stereo not drawn), which inhibition is on record?
**A.** 4.4%

**Q.** Which inhibition does the source give for `CCOc1cc(C)c(S(=O)(=O)NCc2ccccn2)cc1C` here?
**A.** 4.3%

**Q.** Which inhibition does the source give for `Cc1[nH]c(C)c(S(=O)(=O)N2CCN(c3cccc(C(F)(F)F)c3)CC2)c1C(=O)N1CCCC1` here?
**A.** -1.3%

**Q.** Which inhibition does the source give for `CN(NC(=O)c1ccccc1)c1nc2ccccc2nc1C(F)(F)F` here?
**A.** -0.3%

**Q.** With `O=C(Nc1ccccc1Cl)Nn1cnnc1` as the compound, how does the inhibition read?
**A.** 0.2%

**Q.** With `CC(=O)NC1=NN(C(C)=O)C(C)(CCS(=O)(=O)c2ccc(Cl)c(Cl)c2)S1` (stereo not drawn) as the compound, how does the inhibition read?
**A.** -1%

**Q.** For `COc1cc2c(cc1OC)C(c1ccncc1)CC(=O)N2` (stereo not drawn), which inhibition is on record?
**A.** 1%

**Q.** For `Cc1cc(C(=O)NC2CCCc3c2cnn3-c2cccc(C)c2C)c(C)o1` (stereo not drawn), which inhibition is on record?
**A.** 4.8%

**Q.** Which inhibition does the source give for `COc1ccc(CC(=O)N/N=C(\C)c2ccccn2)cc1` here?
**A.** 2%

**Q.** With `Cc1onc(NC(=O)c2ccc([N+](=O)[O-])o2)c1Br` as the compound, how does the inhibition read?
**A.** 46.1% (active)

**Q.** Which inhibition does the source give for `CCOC(=O)N1CCN(C(=O)c2cn(C)c3ccc(S(=O)(=O)N(CC)CC)cc3c2=O)CC1` here?
**A.** -5.4%

**Q.** With `COc1ccc(S(=O)(=O)Nc2ccc3c(c2)OCO3)cc1Cl` as the compound, how does the inhibition read?
**A.** 0.7%

**Q.** Which inhibition does the source give for `COc1ccc(Nc2oc(-c3ccccc3Cl)nc2C#N)cc1` here?
**A.** 26.1% (active)

**Q.** Which inhibition does the source give for `C/C(=N\NC(=O)c1ccccc1F)c1ccccn1` here?
**A.** 29.2% (active)

**Q.** For `Cc1cc(C)c(S(=O)(=O)c2cc(F)ccc2C)c(=O)[nH]1`, which inhibition is on record?
**A.** -1.4%

**Q.** With `COc1ccc(C(=O)NC2CCCc3c2cnn3-c2cccc(C)c2C)c(OC)n1` (stereo not drawn) as the compound, how does the inhibition read?
**A.** 8.5%

**Q.** For `CCOc1cc(C(=O)N2CCc3cc(OC)c(OC)cc3C2)ccc1OC(F)F`, which inhibition is on record?
**A.** 90% (active)

**Q.** Which inhibition does the source give for `CSc1ncccc1C(=O)Nc1ccc(C)cn1` here?
**A.** 4.3%

**Q.** Which inhibition does the source give for `S=c1[nH]c(-c2cccs2)cn1-c1ccccc1` here?
**A.** -0.4%

**Q.** For `COc1cc(NS(=O)(=O)c2ccc3ccccc3c2)c2ncccc2c1`, which inhibition is on record?
**A.** 93.3% (active)

**Q.** Which inhibition does the source give for `Cc1ccc(NS(=O)(=O)c2ccc(F)cc2)nc1` here?
**A.** 1.3%

**Q.** For `O=C(Cc1ccc(-c2ccccc2)cc1)NC(c1ccccc1)c1ccccc1`, which inhibition is on record?
**A.** -1.8%

**Q.** With `COc1ccccc1N1CC(C(=O)Nc2nnc(SCC(=O)NCC3CCCO3)s2)CC1=O` (stereo not drawn) as the compound, how does the inhibition read?
**A.** 5.1%

**Q.** With `Cc1ccc(NC(=O)CN(C)C(=O)c2ccc(Br)o2)cc1` as the compound, how does the inhibition read?
**A.** -4.8%

**Q.** With `COc1ccc(NC(=O)c2cccc3c2C(=O)N(CC2CCCO2)C3)cc1OC` (stereo not drawn) as the compound, how does the inhibition read?
**A.** -0.8%

**Q.** For `CSc1nnc(NC(=O)c2nc(S(=O)(=O)Cc3ccc(C)cc3)ncc2Cl)s1`, which inhibition is on record?
**A.** 55% (active)

**Q.** With `O=C(O)CN1CCN(C(c2ccccc2)c2ccccc2)CC1` as the compound, how does the inhibition read?
**A.** -7.1%

**Q.** With `Cc1cc(C(=O)OCC(=O)NCc2ccco2)c(C)n1-c1ccccc1` as the compound, how does the inhibition read?
**A.** 33.2% (active)

**Q.** Which inhibition does the source give for `O=C(CCN1C(=O)C2C3C=CC(C3)C2C1=O)Nc1ccccc1F` (stereo not drawn) here?
**A.** -2.4%

**Q.** Which inhibition does the source give for `COc1ccccc1NC(=O)c1ccc(N2CC3CC(C2)c2cccc(=O)n2C3)c(NC(=O)c2cccnc2)c1` (stereo not drawn) here?
**A.** 2.1%
